This is an account of results in PubChem BioAssay (NCATS).

For the assay, the system named is HIV-1 nucleocapsid protein NCp7 (binding to TG oligonucleotide). Nature of the assay: HIV Nucleocapsid (AID 346).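 Note: potency is for inhibitors that block NC binding and lower polarization.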 The following applies: HIV-1 NC / fluorescein-TGTGTGTG probe, fluorescence polarization. The method, boiled down: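 Fluorescence polarization readout: labelled TG4xF oligo (10 nM) with 100 nM nucleocapsid protein, high-salt (250mM NaCl) Hepes pH 7.5 buffer containing zinc and fresh reducing agents. Compounds added by pin tool; incubation 1 hr, room temperature.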

Each structure is given as a SMILES string. A number with no mark means an inactive call. The rule behind the calls is not given here. A value given as a limit tells only on which side of the number the result lay.
Potency is the fitted concentration of half-maximal effect.

`O=C(Nc1cccc(F)c1)N1CCC2(CC1)CCN(C(=O)c1cccc(F)c1)CC2`: the Potency is over 20 µM.

As for `COc1cccc(Nc2ncc3nc(-c4cccs4)c(=O)n(C[C@H]4CCCO4)c3n2)c1`, the Potency was over 4 µM.

Take `O=C(Oc1ccccc1)N1CCC2(CCCN(c3ccccc3)C2)CC1`: the Potency is over 20 µM.

Regarding `Cn1cccc1C(=O)N1CCC2(CCCN(Cc3ccccc3)C2)CC1`, the Potency was over 20 µM.

As for `O=C(Nc1cccc(F)c1)N1CC[C@@]2(CCCN(C(=O)c3csnn3)C2)C1`, the Potency is over 20 µM.

Take `CN1CCN(c2ncncc2-c2ccccc2Cl)CC1`: the Potency was over 20 µM.

With `CN(C)c1ncnc2ccc(-c3cccc(C#N)c3)cc12`, the Potency was over 20 µM.

Turning to `CS(=O)(=O)Nc1cccc(-c2cc(Nc3ccccc3)ncn2)c1`, the Potency was over 20 µM.

For `O=C(c1cc(C(F)(F)F)cc(C(F)(F)F)c1)N1CCC[C@@]2(CCN(c3ccncc3)C2)C1`, the Potency is over 20 µM.

Regarding `Cn1cccc1C(=O)N1CCC2(CCCN(c3ccccn3)C2)CC1`, the Potency is over 20 µM.

Turning to `O=C(c1cccc(F)c1)N1CCC2(CC1)CN(c1cccc(-c3ccccc3)c1)C2`, the Potency was over 20 µM.

Turning to `O=C(c1cc(C(F)(F)F)cc(C(F)(F)F)c1)N1CCC2(CC1)CCN(c1ccccc1)CC2`, the Potency is over 20 µM.

In the case of `O=C(Nc1cccc(F)c1)N1CC2(CCN(C(=O)c3cccc(F)c3)CC2)C1`, the Potency was over 20 µM.

Regarding `CCNc1ncc2nc(-c3ccc(OC)cc3)c(=O)n(CCc3ccccc3)c2n1`, the Potency was over 4 µM.

For `COc1ccc2[nH]cc(CCNc3ncncc3-c3ccccc3CN(C)C)c2c1`, the Potency was over 20 µM.

Turning to `O=c1c(-c2cc(F)cc(F)c2)nc2cnc(N3CCOCC3)nc2n1CCc1ccccc1`, the Potency is over 20 µM.

On to `CN1CCN(c2ncc3nc(CCc4ccccc4)c(=O)n(CCc4ccccc4)c3n2)CC1`, for which the Potency is over 20 µM.

In the case of `COc1cccc(Cn2c(=O)c(-c3ccc(Cl)cc3)nc3cnc(N4CCNCC4)nc32)c1`, the Potency was over 20 µM.

Turning to `COc1ncc2ncc(=O)n(C)c2n1`, the Potency was over 20 µM.

`Cn1cccc1C(=O)N1CCC2(CCN(Cc3ccc(C#N)cc3)CC2)CC1`: the Potency is over 20 µM.

Turning to `Cc1cccc(CNc2cc(-c3ccc(N(C)C)cc3)ncn2)c1`, the Potency is over 20 µM.

As to `COc1ccc2[nH]cc(CCNc3ncncc3-c3cccnc3)c2c1`, the Potency was over 20 µM.

As for `COc1ccccc1CNc1cc(-c2ccc(C(=O)N(C)C)cc2)ncn1`, the Potency is over 20 µM.

Take `O=C(c1cccc(F)c1)N1CCC[C@@]2(CCN(Cc3ccncc3)C2)C1`: the Potency was over 20 µM.

Consider `COc1ccccc1-c1cc(Nc2ccc(F)cc2)ncn1`, for which the Potency is over 20 µM.

For the compound `O=C(c1cccc(F)c1)N1CCC2(CC1)CCN(c1cccc(-c3ccccc3)c1)CC2`, the Potency was over 20 µM.

Take `O=C(Nc1cccc(F)c1)N1CCC2(CC1)CCN(S(=O)(=O)c1ccccc1)CC2`: the Potency is over 20 µM.

As to `COc1ccc(C(=O)N2CCC3(CC2)CCN(c2cccc(-c4ccccc4)c2)CC3)cc1`, the Potency is over 20 µM.

Consider `O=C(c1cnccn1)N1CCC2(CCCN(c3ccccn3)C2)CC1`, for which the Potency is over 20 µM.

As for `CN(Cc1ccco1)c1nc(-c2ccccc2C(F)(F)F)nc2ccccc12`, the Potency is over 20 µM.

As to `Cc1cccc(CNc2ncncc2-c2cccc(NS(C)(=O)=O)c2)c1`, the Potency was over 20 µM.

Take `Fc1ccc(Nc2ccnc(-c3ccoc3)n2)cc1`: the Potency was over 20 µM.

For the compound `COC(=O)N1CCC[C@@]2(CCN(c3ccccn3)C2)C1`, the Potency was over 20 µM.

Turning to `COc1cccc(Cn2c(=O)c(C)nc3cnc(N4CCOCC4)nc32)c1`, the Potency is over 20 µM.

Regarding `O=c1cnc2cnc(Oc3ccccc3)nc2n1Cc1ccc(F)cc1`, the Potency was over 20 µM.

`COc1ccc(-n2c(=O)cnc3cnc(N4CCNCC4)nc32)cc1`: the Potency is over 20 µM.

Turning to `COc1ccc(NC(=O)N2CC3(CCN(C(=O)c4csnn4)CC3)C2)cc1`, the Potency is over 20 µM.

For `Cn1c(=O)c(-c2ccccc2)nc2cnc(Nc3ccccc3)nc21`, the Potency was over 4 µM.

As for `COc1ccc2[nH]cc(CCNc3ccnc(-c4ccccc4Cl)n3)c2c1`, the Potency is over 20 µM.

For the compound `O=S(=O)(c1ccccc1)N1CCC2(CCN(Cc3ccncc3)CC2)CC1`, the Potency was over 20 µM.

Consider `COc1cccc(Nc2ncc3ncc(=O)n(Cc4cccs4)c3n2)c1`, for which the Potency is over 20 µM.

For `COc1ccc(-c2nc3cnc(N4CCNCC4)nc3n(-c3ccc(OC)cc3)c2=O)cc1`, the Potency is over 20 µM.

With `CS(=O)(=O)N1CCC2(CC1)CN(C(=O)Nc1ccccc1)C2`, the Potency was over 20 µM.

Regarding `O=C(c1cc(C(F)(F)F)cc(C(F)(F)F)c1)N1CCC2(CC1)CN(Cc1ccncc1)C2`, the Potency is over 20 µM.

Turning to `CN(Cc1ccco1)c1ccnc(-c2cccc(NS(C)(=O)=O)c2)n1`, the Potency was over 20 µM.

`COc1ccc(CNc2ncncc2-c2ccccc2CN(C)C)c(OC)c1`: the Potency is over 20 µM.

Consider `COC(=O)N1CCC2(CCCN(Cc3nccs3)C2)CC1`, for which the Potency was over 20 µM.

Regarding `CS(=O)(=O)N1CCC2(CCN(Cc3ccc(C#N)cc3)CC2)CC1`, the Potency is over 20 µM.

For `CCNc1ncc2nc(-c3ccc(F)cc3)c(=O)n(CCOC)c2n1`, the Potency is over 4 µM.

For the compound `O=C(c1cnccn1)N1CCC2(CC1)CN(c1ccccn1)C2`, the Potency was over 20 µM.

As to `N#Cc1ccccc1-c1cncnc1NCc1cccnc1`, the Potency was over 20 µM.

Regarding `COc1ccc(CNc2nc(-c3ccoc3)nc3ccccc23)c(OC)c1`, the Potency was over 20 µM.

Consider `c1ccc(CNc2cc(-c3ccoc3)ncn2)cc1`, for which the Potency is over 20 µM.

In the case of `N#Cc1cccc(-c2nc3cnc(N4CCNCC4)nc3n(C3CC3)c2=O)c1`, the Potency is over 20 µM.

As for `COCC(=O)N1CCC2(CCCN(Cc3ccccc3)C2)CC1`, the Potency was over 20 µM.

With `O=C(c1cnccn1)N1CCC2(CCCN(Cc3ccncc3)C2)CC1`, the Potency was over 20 µM.

On to `COCC(=O)N1CCC2(CCCN(c3ncccn3)C2)CC1`, for which the Potency was over 20 µM.

Turning to `O=C(Nc1ccccc1)N1CCCC2(CCNCC2)C1`, the Potency was over 20 µM.

As to `COc1ccccc1-c1nccc(NC2CCNCC2)n1`, the Potency was over 20 µM.

On to `c1cncc(-c2cncnc2-n2ccnc2)c1`, for which the Potency was over 20 µM.

With `COc1ncc2nc(-c3ccccc3)c(=O)n(CCC#N)c2n1`, the Potency is over 20 µM.

Take `COc1ccc(-n2c(=O)c(-c3ccc(F)c(F)c3)nc3cncnc32)cc1`: the Potency is over 4 µM.

Turning to `O=c1cnc2cnc(Oc3ccccc3)nc2n1CCc1ccccc1`, the Potency is over 20 µM.

As to `O=C(c1csnn1)N1CCC2(CCCN(Cc3ccccc3)C2)CC1`, the Potency was over 20 µM.

As to `CS(=O)(=O)N1CCC2(CCN(c3ccncc3)CC2)CC1`, the Potency is over 20 µM.

For the compound `O=C(c1cnccn1)N1CCC2(CC1)CCN(c1cccc(-c3ccccc3)c1)CC2`, the Potency was over 20 µM.

Take `Cc1ccccc1-c1nc(NCCN2CCOCC2)c2ccccc2n1`: the Potency is over 20 µM.

With `Cn1c(=O)c(-c2ccccc2)nc2cnc(Oc3ccccc3)nc21`, the Potency is over 20 µM.

With `COc1ccccc1CN1CCCC2(CCN(C(=O)c3ccncc3)CC2)C1`, the Potency is over 20 µM.

For the compound `CC(C)NC(=O)N1CCC2(CC1)CCN(C(=O)c1cc(C(F)(F)F)cc(C(F)(F)F)c1)CC2`, the Potency was over 20 µM.

As to `COCCn1c(=O)c(-c2cccc(C#N)c2)nc2cnc(Oc3cccc(Cl)c3)nc21`, the Potency was over 20 µM.

Turning to `COCCn1c(=O)cnc2cnc(OCc3ccccc3)nc21`, the Potency was over 20 µM.

With `COc1ccc(Oc2ncc3nc(-c4ccccc4)c(=O)n(C4CC4)c3n2)cc1`, the Potency was over 20 µM.

With `O=c1cnc2cnc(Nc3ccccc3)nc2n1Cc1ccc(F)cc1`, the Potency is over 20 µM.

Take `CN(C)C(=O)c1ccc(-c2ccc3ncnc(NC4CC4)c3c2)cc1`: the Potency was over 20 µM.

With `COc1ccc(-n2c(=O)c(-c3cc(F)cc(F)c3)nc3cnc(N4CCOCC4)nc32)cc1`, the Potency was over 20 µM.

With `COc1cccc(Cn2c(=O)c(-c3ccccc3)nc3cnc(N4CCN(C)CC4)nc32)c1`, the Potency was over 20 µM.

On to `Cc1nc2cnc(N(C)C)nc2n(C2CC2)c1=O`, for which the Potency is over 20 µM.

For the compound `O=C(c1ccco1)N1CCC2(CCCN(c3ccccc3)C2)CC1`, the Potency was over 20 µM.

For `COc1cccc(Nc2ncc3nc(-c4cccs4)c(=O)n(Cc4cccs4)c3n2)c1`, the Potency is over 20 µM.

`O=c1c(-c2ccccc2)nc2cnc(N3CCOCC3)nc2n1C[C@H]1CCCO1`: the Potency is over 20 µM.

For the compound `COC(=O)N1CCC2(CCCN(c3cccc(-c4ccccc4)c3)C2)CC1`, the Potency is over 20 µM.

Take `CN(C)c1ncc2nc(-c3ccc(F)cc3)c(=O)n(Cc3ccc(F)cc3)c2n1`: the Potency is over 20 µM.

Regarding `Clc1ccccc1-c1cc(NCCN2CCOCC2)ncn1`, the Potency is over 20 µM.

Take `COc1ccc(Oc2ncc3nc(-c4cc(F)cc(F)c4)c(=O)n(C4CC4)c3n2)cc1`: the Potency was over 20 µM.

For `Cc1cccc(CNc2ncncc2-c2ccccc2CN(C)C)c1`, the Potency is over 20 µM.

With `FC(F)(F)c1ccccc1-c1nc(NCc2cccs2)c2ccccc2n1`, the Potency is over 20 µM.

Regarding `COCCn1c(=O)c(-c2ccc(F)cc2)nc2cncnc21`, the Potency is over 20 µM.

As to `COCCn1c(=O)cnc2cnc(Nc3ccccc3)nc21`, the Potency was over 4 µM.

Take `N#CCCn1c(=O)c(-c2ccc(Cl)cc2)nc2cnc(OCc3ccccc3)nc21`: the Potency is over 20 µM.

On to `COc1ccc(NC(=O)N2CC[C@@]3(CCCN(C(=O)c4csnn4)C3)C2)cc1`, for which the Potency was over 20 µM.

For the compound `COc1ccc(C(=O)N2CCC3(CCN(Cc4ccccc4)CC3)CC2)cc1`, the Potency was over 20 µM.

In the case of `N#Cc1cccc(-c2ccc3ncnc(NCc4cccs4)c3c2)c1`, the Potency is over 20 µM.

Regarding `Cc1ccccc1-c1cc(NCCN2CCOCC2)ncn1`, the Potency is over 20 µM.

Take `Cn1cccc1C(=O)N1CCC[C@@]2(CCN(c3ccccc3)C2)C1`: the Potency was over 20 µM.

As to `O=C(c1cc(C(F)(F)F)cc(C(F)(F)F)c1)N1CCC2(CCCN(c3ccccc3)C2)CC1`, the Potency was over 20 µM.

`Clc1ccccc1-c1nc(NCc2cccnc2)c2ccccc2n1`: the Potency is over 20 µM.

`CN(Cc1ccco1)c1nc(-c2ccccc2Cl)nc2ccccc12`: the Potency is over 20 µM.

As to `Cc1nc2cncnc2n(C2CC2)c1=O`, the Potency was over 20 µM.

Regarding `CN(C)c1ccc(-c2ccc3ncnc(-n4ccnc4)c3c2)cc1`, the Potency was over 20 µM.

For the compound `N#CCCn1c(=O)c(-c2cc(F)cc(F)c2)nc2cnc(OCc3ccccc3)nc21`, the Potency was over 20 µM.

With `CN(C)c1ccc(-c2nc(N(C)C)c3ccccc3n2)cc1`, the Potency was over 20 µM.

As for `Cn1cccc1C(=O)N1CCC[C@@]2(CCN(C(=O)Nc3cccc(C#N)c3)C2)C1`, the Potency is over 20 µM.

Regarding `CC(=O)N1CCC[C@@]2(CCN(C(c3ccccc3)c3ccccc3)C2)C1`, the Potency was over 20 µM.

As to `Cc1noc(C)c1-c1ccc2ncnc(NCc3ccccc3)c2c1`, the Potency is over 20 µM.

Consider `O=S(=O)(c1ccccc1)N1CCC2(CCCN(c3ncccn3)C2)CC1`, for which the Potency is over 20 µM.

`N#Cc1cccc(-c2nc3cnc(N4CCOCC4)nc3n(Cc3ccc(F)cc3)c2=O)c1`: the Potency is over 20 µM.

In the case of `COCC(=O)N1CCC[C@@]2(CCN(Cc3ccc(C#N)cc3)C2)C1`, the Potency is over 20 µM.

As for `COc1cccc(Cn2c(=O)c(-c3cccs3)nc3cnc(N4CCOCC4)nc32)c1`, the Potency was over 20 µM.

Regarding `Cc1ccccc1-c1nc(-n2ccnc2)c2ccccc2n1`, the Potency is over 20 µM.

As to `Cc1cnc(CNc2cc(-c3ccc(C(=O)N(C)C)cc3)ncn2)cn1`, the Potency is over 20 µM.

As for `c1cncc(CNc2ncnc3ccc(-c4ccoc4)cc23)c1`, the Potency is over 20 µM.

Consider `Cc1cccc(CNc2ncnc3ccc(-c4ccc(C(=O)N(C)C)cc4)cc23)c1`, for which the Potency was over 20 µM.

As to `Cc1nc2cnc(Oc3ccccc3)nc2n(C)c1=O`, the Potency was over 20 µM.

Take `Cc1cnc(CNc2ccnc(-c3ccccc3CN(C)C)n2)cn1`: the Potency was over 20 µM.

For `COCCn1c(=O)c(-c2ccc(F)cc2)nc2cnc(Oc3ccccc3)nc21`, the Potency was over 20 µM.

As for `COc1ccc2[nH]cc(CCNc3ncncc3-c3ccoc3)c2c1`, the Potency is over 20 µM.

Take `O=S(=O)(c1ccccc1)N1CCC2(CCN(Cc3nccs3)CC2)CC1`: the Potency is over 20 µM.

As to `CC(=O)N1CCC[C@@]2(CCN(c3ccccc3)C2)C1`, the Potency is over 20 µM.

In the case of `COc1ccc(CNc2ncncc2-c2ccc3c(c2)OCO3)c(OC)c1`, the Potency is over 20 µM.
